Where a name gives a salt, the structure may show the parent alone. ± gives the standard deviation of the averaged measurements.

The subject of this assay is Toxoplasma gondii RH (in HFF). In words: parasite growth relative to the screen mean (all compounds = 100%); higher = less inhibition of parasite growth. The note with it: 5 µM; 72 h; oxygen 21 %. The gist of the method:
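Each value is parasite growth expressed against the screen mean, averaged over two screens, where the mean of all compounds = 100%. The screen used 5 µM final compound on confluent human foreskin fibroblasts infected with RH β-Gal–GFP Toxoplasma (MOI 1:5) within 2 h and grown 72 h at 21% O2. Parasite number was measured by a CPRG β-Gal assay against in-plate standard curves.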
Consider `COc1ccc(CCCOC(Cn2ccnc2)c2ccc(OC)cc2)cc1` (configuration not stated), for which the parasite growth came out at 95.6 ± 24%.

On to `NC1CCN(c2cccc(Cl)n2)CC1`, for which the parasite growth was 141 ± 23%.

With `Fc1ccc(-c2nc3n(c2-c2ccncc2)CCS3)cc1`, the parasite growth is below 0%.

The compound `COC(=O)/C=C/c1cc(O)ccc1O` [Methyl 2,5-dihydroxycinnamate] showed a parasite growth of 126 ± 30%.

For the compound `CC1(c2ccccc2)OC(C(=O)O)=CC1=O` (configuration not stated) [Acifran], the parasite growth was found to be 114 ± 2.4%.

Take `Cc1cccc(/C=C/c2ccccc2)n1`: the parasite growth stood at 99.2 ± 63%.

For the compound `Clc1ccccc1CNCC1CCC(CNCc2ccccc2Cl)CC1` (configuration not stated), the parasite growth stood at 38.9 ± 23%.

Regarding `Cc1noc(NS(=O)(=O)c2cccc3c(N(C)C)cccc23)c1C`, the parasite growth is 59.8 ± 11%.

Compound `NS(=O)(=O)c1cccc2c1c([N+](=O)[O-])cc1nc(O)c(O)nc12` [NBQX disodium salt] displayed a parasite growth of 112 ± 14%.

Turning to `COC(=O)[C@H]1[C@H]2C[C@H]3c4[nH]c5ccccc5c4CCN3C[C@H]2CC[C@@H]1O` [Rauwolscine hydrochloride], the parasite growth is 167 ± 41%.

As to `CN=c1nc(-c2ccccc2)n(-c2ccccc2)s1`, the parasite growth stood at 127 ± 29%.

`CN(CCOc1ccc(-c2ccc3c(c2)OCO3)cc1C(C)(C)C)CC(=O)O`: the parasite growth is 110 ± 38%.

Compound `CN1CCC[C@@H]1Cc1c[nH]c2ccc(CCS(=O)(=O)c3ccccc3)cc12` [Eletriptan hydrobromide] displayed a parasite growth of 126 ± 18%.

In turn, `O=c1[nH]c2cc(Cl)ccc2c(O)c1-c1cccc(Oc2ccccc2)c1` gave a parasite growth of 103 ± 19%.

`CCOC(=O)c1c(C)[nH]c2ccc3c(c12)CN1CCc2cc(OC)ccc2C1O3` (configuration not stated) returned a parasite growth of 16.8 ± 6.5%.

Compound `Oc1ccc(Nc2nc(-c3ccc(Cl)cc3)cs2)cc1` yielded a parasite growth of 26.9 ± 8%.

For `O=C(O)c1cc(O)c2ccc(Cl)cc2n1` [7-Chlorokynurenic acid], the parasite growth is 119 ± 9.9%.

These data come from the supplement of paper PMC4894684.
